Measurements published in PubChem BioAssay AID1851 (National Center for Advancing Translational Sciences (NCATS), 2009).
Values joined by “and” are separate entries in the source; they are usually repeats but may differ in a detail not shown here. Equal values may be shown once. Screen size: about 16,000 compounds; about 4,000 (25%) were called active. Another 26% or so got no clear call; they are omitted. Calls come from the whole dose curve; as a rule, active = well fitted curve in the direction sought with a large enough effect; inconclusive = small, poorly fitted or top-dose-only effect, or effect the other way; inactive = no such curve, though single readings can be large or run the other way. A selection follows. The source holds several records for some structures; these can differ, active in one and inactive in another.

biological target: Cytochrome P450 2C9 (Homo sapiens) (UniProt P11712); assay: Cytochrome panel assay with activity outcomes; conditions: recombinant CYP, pro-luciferin dealkylation, luminescence, p450-cyp2c9; series mostly up to 57.1 µM; activity, negative = inhibition: at the top concentration
Sequence (P11712 whole entry, looked up): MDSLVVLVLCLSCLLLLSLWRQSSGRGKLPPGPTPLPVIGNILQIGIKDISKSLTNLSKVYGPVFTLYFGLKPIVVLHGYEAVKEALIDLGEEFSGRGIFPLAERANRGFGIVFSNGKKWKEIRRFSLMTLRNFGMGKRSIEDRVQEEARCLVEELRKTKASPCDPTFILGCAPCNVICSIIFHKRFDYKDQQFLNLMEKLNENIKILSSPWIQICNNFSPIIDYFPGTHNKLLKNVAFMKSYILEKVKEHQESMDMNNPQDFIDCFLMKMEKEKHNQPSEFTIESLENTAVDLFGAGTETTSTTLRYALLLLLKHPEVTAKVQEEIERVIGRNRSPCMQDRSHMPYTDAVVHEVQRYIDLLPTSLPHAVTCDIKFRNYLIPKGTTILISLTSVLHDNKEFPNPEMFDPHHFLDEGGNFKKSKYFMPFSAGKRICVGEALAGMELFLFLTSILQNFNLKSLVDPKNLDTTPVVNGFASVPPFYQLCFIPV
% is set by controls: 0 for no effect and ±100 for the full control effect.

| Compound | activity, negative = inhibition | AC50 |
| --- | --- | --- |
| O=C(C[n+]1ccc2ccccc2c1)c1ccc2ccc3ccccc3c2c1 | 16.4% [at 11.4 µM] (inactive) | – |
| Cc1cc(C)nc(NC2=NCCS2)n1 | -12.5% (inactive) | – |
| C[N+]1(C)CCc2cc3c(cc2[C@@H]1[C@@H]1OC(=O)c2c1ccc1c2OCO1)OCO3 | 17.7% (inactive) | – |
| Cc1sc2c(c1C)C(c1ccc(C(C)(C)C)cc1)=NCC(=O)N2CC(=O)Nc1nccs1 | – | 12.6 µM (active) |
| CC[N+](CC)(CCCNC1=CC(=O)C(NCCC[N+](CC)(CC)Cc2ccccc2)=CC1=O)Cc1ccccc1 | inactive | – |
| C[C@@]12C(=O)OC(=O)[C@]1(C)[C@H]1CC[C@@H]2O1 | -8.32% [at 25.6 µM] (inactive) | – |
| O=C1C[C@@H](c2ccc(O)cc2)Oc2cc(O)cc(O)c21 | -29% [at 25.6 µM] (inactive) | – |
| COC(=O)[C@@H]1[C@@H]2C[C@H]3c4[nH]c5cc(OC)ccc5c4CCN3C[C@@H]2C[C@H](OC(=O)/C=C\c2cc(OC)c(OC)c(OC)c2)[C@H]1OC | -29.1% [at 25.6 µM] (inactive) | – |
| COc1ccc(C[C@@H](N)c2ccc(OC)cc2)cc1 | -15.8% [at 11.4 µM] (inactive) | – |
| CNC(=S)NC1CC2CCCC(C1)N2CC(C)C (centres undefined) | -4.41% (inactive) | – |
| CC(=O)OC1=CC2=CC[C@H]3[C@H]4CCC(=O)[C@@]4(C)CC(=O)[C@]3(S)[C@]2(C)CC1 | 4.96% [at 11.4 µM] (inactive) | – |
| CC(C)(C)c1o[nH]c(=O)c1C[C@H](N)C(=O)O | 11.8% (inactive) | – |
| Clc1cc(I)cc(Cl)c1NC1=NCCN1 | 8.41% (inactive) | – |
| CNCCc1c[nH]c2ccc(O)cc12 | -5.29% (inactive) | – |
| Cc1ccc(NC(=[OH+])c2cc3ccccc3cc2O)c(C)c1.Cc1ccc(NC(=[OH+])c2cc3ccccc3cc2O)c(C)c1.[Ni] | – | 3.16 µM (active) |
| C[C@@H]1O[C@H](O[C@@H]2CC[C@@]3(C=O)[C@H]4CC[C@@]5(C)[C@@H](C6=CC(=O)OC6)CC[C@@]5(O)[C@@H]4CC[C@]3(O)C2)C[C@H](O)[C@@H]1O | -13.8% [at 25.6 µM] (inactive) | – |
| CC(=O)[C@@H]1CC[C@@H]2[C@@H]3CC=C4C[C@H](OS(=O)(=O)O)CC[C@@]4(C)[C@H]3CC[C@]21C | -6.99% (inactive) | – |
| Cc1ccc(N(C)C(=O)Oc2cccc3ccc(C)nc23)cc1 | – | 11.2 µM (active) |
| COC(=O)c1[nH]c2ccc(Br)cc2c1NC(=O)Oc1ccccc1 | – | 8.91 µM (active) |
| Cc1cccc([C@H](C)c2cnc[nH]2)c1C | – | 0.2 µM (active) |
| COc1cc(CCN)ccc1O | 9.44% (inactive) | – |
| C=CCn1c(O)c(C(CC)=NC2CC2)c(=O)[nH]c1=O | -18.3% (inactive) | – |

| Compound | activity, negative = inhibition | AC50 |
| --- | --- | --- |
| O=C(OC1CCN(CCCl)CC1)C(c1ccccc1)c1ccccc1 | -0.507% (inactive) | – |
| Cc1ccc(C2(c3ccc(C)c(O)c3C)CCN(C)CC2)c(C)c1O | 7.08% [at 11.4 µM] (inactive) | – |
| C[C@]12CC[C@@H]3[C@H](CCC4=CC(=O)CC[C@]43C)[C@]1(O)CC[C@@]2(O)C(=O)CO | -5.6% [at 11.4 µM] (inactive) | – |
| CCNC(=O)[C@@H]1O[C@@H](n2cnc3c(N)ncnc32)[C@@H](O)[C@H]1O | -17% (inactive) | – |
| CN1C(=O)CCS(=O)(=O)[C@@H]1c1ccc(Cl)cc1 | 8.83% [at 25.6 µM] (inactive) | – |
| COCCCn1c(N)c(C(=O)Nc2sc3c(c2C(=O)OC)CCCC3)c2nc3ccccc3nc21 | – | 2.24 µM (active) |
| C=C[C@@H]1CN2CC[C@H]1C[C@H]2[C@H](O)c1ccnc2ccccc12 | -2.06% [at 11.4 µM] (inactive) | – |
| c1cc(CCN2CCCCC2)ccn1 | 3.53% [at 11.4 µM] (inactive) | – |
| CCN(CCCl)Cc1ccccc1Br | 16.2% (inactive) | – |
| O=NN(Cc1ccc(Cl)cc1)[C@@H](C(=O)O)c1ccccc1 | -22.5% [at 11.4 µM] (inactive) | – |
| CCC(COC(=O)NC)NC(=O)Oc1ccccc1 (centres undefined) | 21.5% (inactive) | – |
| CN1C(=O)C(=Cc2ccccc2Oc2ccc(Cl)c(F)c2)C(=O)N(C)C1=O | – | 6.31 µM (active) |
| CC(=O)Nc1ccccc1C(=O)OCc1ccc(C(=O)c2ccccc2)cc1 | – | 3.55 µM (active) |
| CC(C)(C)c1cc(C=C(C#N)C#N)cc(C(C)(C)C)c1O | – | 0.0316 µM (active) |
| CN(C(=O)Cc1ccccc1)[C@H](CN1CCCC1)c1ccccc1 | -8.81% (inactive) | – |
| C=C(C)[C@H]1CN[C@H](C(=O)O)[C@@H]1CC(=O)O | 13.2% (inactive) | – |
| CN1CC[C@@]2(CCCN(C(=O)c3ccncc3)C2)C1 | 2.79% (inactive) | – |
| CN1[C@@H]2CC[C@H]1CC(O[C@@H](c1ccccc1)c1ccc(Cl)cc1)C2 (some centres undefined) | inactive | – |
| CCCN1CCC[C@H](c2cccc(O)c2)C1 | inactive | – |
| COc1ccc2c(c1)C13CCCC[C@@H]1C(C2)N(C)CC3 (some centres undefined) | -5.05% [at 25.6 µM] (inactive) | – |
| CN[C@H](Cc1ccccc1)c1cccc(OC)c1O | 9.59% [at 11.4 µM] (inactive) | – |
| COc1ccc2c(c1)CCC1[C@@H]2CCC2(C)[C@@H](NCCCCCCN3C(=O)C=CC3=O)CC[C@@H]12 (some centres undefined) | 5.58% (inactive) | – |

| Compound | activity, negative = inhibition | AC50 |
| --- | --- | --- |
| C[N+]1(C)CCO[C@](O)(c2ccc(-c3ccc([C@]4(O)C[N+](C)(C)CCO4)cc3)cc2)C1 | 10.5% [at 25.6 µM] (inactive) | – |
| CC(C)CN1CC2(CCN(C(=O)Oc3ccccc3)CC2)C1 | 8.52% (inactive) | – |
| CCCCC/C=C\C/C=C\C/C=C\C/C=C\CCCC(=O)NCC(=O)O | -23.5% (inactive) | – |
| Oc1ccc2c3c1O[C@@H]1c4[nH]c5c(c4C[C@@]4(O)[C@@H](C2)N(CC2CC2)CC[C@]314)C[C@]1(O)[C@@H]2Cc3ccc(O)c4c3[C@@]1(CCN2CC1CC1)[C@H]5O4 | 12.7% (inactive) | – |
| O=C(Nc1ccc(Cl)cc1)Nc1nccs1 | – | 17.8 µM (active) |
| O=C(c1cc2cc3ccc(Cl)cc3nc2o1)N1CCC2(CC1)OCCO2 | -14.2% (inactive) | – |
| OC(c1ccccc1)(c1ccccc1)C1CCCN1 (centres undefined) | -17.9% (inactive) | – |
| CC1=C2[C@@H]3OC(=O)[C@@H](C)[C@@H]3CC[C@]2(C)C=CC1=O | -19.6% [at 25.6 µM] (inactive) | – |
| O=C(Nc1ccccc1)N1CC[C@@]2(CCCN(C(=O)Oc3ccccc3)C2)C1 | -20.1% (inactive) | – |
| c1csc(CN2CCC3(CCNCC3)CC2)n1 | 5.14% (inactive) | – |
| CC[N+](C)(C)c1cccc(O)c1 | 6.93% (inactive) | – |
| O=[As](O)(O)c1ccc(NCc2ccccc2)cc1 | -7.26% [at 11.4 µM] (inactive) | – |
| CS(=O)c1ccc(-c2nc(-c3ccc(F)cc3)c(-c3ccncc3)[nH]2)cc1 (centres undefined) | – | inactive and 2 µM (active) |
| O=C1CS[C@@H](c2ccccc2Cl)c2cc(Cl)ccc2N1 | – | 15.8 µM (active) |
| CCN1C[C@@]2(COC)[C@H]3[C@@H](OC)[C@H]4C1[C@@]3([C@H](OC)C[C@@H]2O)[C@H]1C[C@@]2(O)[C@@H](OC(=O)c3ccccc3)[C@@H]1[C@@]4(OC(C)=O)[C@H](O)[C@@H]2OC | 5.31% [at 25.6 µM] (inactive) | – |
| COc1cc2c(cc1O)C[C@@H]1c3c(cc(O)c(OC)c3-2)CCN1C | -4.78% [at 11.4 µM] (inactive) | – |
| C[C@@]12CC[C@H]3[C@@H](CCC4=C(O)C(=O)CC[C@]43C)[C@H]1CCC2=O | 8.16% (inactive) | – |
| C[N+]1(C)CCN(c2ccccc2)CC1 | 15.2% (inactive) | – |
| CC[C@H](Oc1ccc(Cl)cc1)C(=O)OC1C[C@H]2CC[C@@H](C1)N2C (some centres undefined) | – | 0.1 µM (active) |
| CCCN(CCC)[C@@H]1CCc2ccc(O)cc2C1 | inactive | – |
| COc1ccc2c(c1O)-c1cccc3c1[C@H](C2)N(C)CC3 | -7.79% (inactive) | – |
| COCCCNC(=S)NC1CC2CCCC(C1)N2Cc1cccs1 (centres undefined) | 25% (inactive) | – |

| Compound | activity, negative = inhibition | AC50 |
| --- | --- | --- |
| COc1ccc2[nH]c3c(c2c1)CCNC3 | -4.54% (inactive) | – |
| Cc1ccccc1-c1nc(CS(=O)CC(=O)N2CCC3(CC2)OCCO3)c(C)o1 (centres undefined) | – | 5.01 µM (active) |
| N[C@@H](Cn1oc(=O)[nH]c1=O)C(=O)O | -4.2% (inactive) | – |
| C[C@@H]1O[C@H](OC2[C@@H](O)[C@H](O)C(O)[C@H](O)[C@H]2O)[C@@H](N)C[C@@H]1N=C(N)C(=O)O (some centres undefined) | 0.868% [at 11.4 µM] (inactive) | – |
| c1ccc2c(c1)Sc1ccccc1N2C[C@H]1CN2CCC1CC2 | 8.95% [at 11.4 µM] (inactive) | – |
| NP(N)(=O)NC(=O)c1ccc(F)cc1 | 26.5% (inactive) | – |
| c1csc(CN2CC[C@@]3(CCCNC3)C2)n1 | -14.6% (inactive) | – |
| O=C(Oc1ccccc1)N1CCC2(CCN(Cc3ccncc3)CC2)CC1 | – | 3.98 µM (active) |
| CN(C)C(=O)Oc1cc(OC(=O)N(C)C)cc([C@@H](O)CNC(C)(C)C)c1 | -9.69% [at 25.6 µM] (inactive) | – |
| C[N+]1([O-])[C@@H]2CC[C@H]1CC(OC(=O)[C@@H](CO)c1ccccc1)C2 (some centres undefined) | 21.1% [at 25.6 µM] (inactive) | – |
| O=C(O)[C@H]1C[C@@H]1[C@H](NP(=O)(c1ccccc1)c1ccccc1)c1ccccc1 | 9.12% (inactive) | – |
| CC1=NN(c2ccc(S(=O)(=O)O)cc2C)C(=[OH+])[C@H]1N=Nc1cc(S(=O)(=O)O)ccc1C(=O)O.O.[Cr] | -5.47% [at 11.4 µM] (inactive) | – |
| NC[C@H](O)c1cc(O)c(O)cc1F | -14.1% (inactive) | – |
| O=C(Nc1ccccc1)N1CCCC2(CCN(C(=O)Oc3ccccc3)CC2)C1 | -17.9% (inactive) | – |
| N[C@@H](Cc1ccccc1)P(=O)(O)O | -8.88% [at 11.4 µM] (inactive) | – |
| COCCCN1CCN(c2nnc3n2-c2sc(Br)cc2C(c2ccccc2Cl)=NC3)CC1 | – | 12.6 µM (active) |
| OC(c1ccccc1)(c1ccccc1)C1CCNCC1 | -22.6% [at 25.6 µM] (inactive) | – |
| CCCN(CCC)C1Cc2cc(OC)c(OC)cc2C1 | inactive | – |
| CC(C)C[C@H](NP(=O)(O)O[C@@H]1O[C@@H](C)[C@@H](O)[C@@H](O)[C@H]1O)C(=O)N[C@@H](Cc1c[nH]c2ccccc12)C(=O)O | 6.69% (inactive) | – |
| CN1C[C@H](C(=O)N[C@@]2(C)O[C@@]3(O)[C@H]4CCCN4C(=O)[C@@H](Cc4ccccc4)N3C2=O)C=C2c3cccc4[nH]cc(c34)C[C@@H]21 | -17.2% [at 11.4 µM] (inactive) | – |
| C[C@H]1CC[C@@]2(NC1)O[C@@H]1C[C@H]3[C@@H]4CC[C@@H]5C[C@@H](O)CC[C@@]5(C)[C@@H]4CC[C@]3(C)[C@@H]1[C@@H]2C | -6.95% [at 25.6 µM] (inactive) | – |
| N=C(N)SCc1ccc(Cl)c2ccccc12 (tested in a mixture with another compound) | 9.59% [at 11.4 µM] (inactive) | 3.98 µM (active) |
